Assay outcomes as filed in PubChem BioAssay.
D1 antagonist: blocks dopamine activation of the human D1 receptor; HEK293 TREx D1 cells, calcium flux, dopamine EC80; active compounds read low; activity change, negative = inhibition, % at 10 µM; P21728; 360,000 compounds, 3.2% hits; in the data active = activity change below about -30%; also: % is scaled to controls: 0 for no effect and ±100 for the full control effect
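Cells carrying a force-coupled, tetracycline-inducible human D1 receptor report calcium flux. Each well gets a 10 s baseline, compound with 180 s monitoring, then an EC80 dopamine stimulus with a second 180 s kinetic read.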
D1 potentiator: potentiators of human D1 dopamine receptor | potentiation, % at 10 µM | P21728 | 360,000 compounds, 0.036% hits | HEK293 TREx D1 cells, calcium flux, dopamine EC20 potentiation; in the data active = potentiation above about 30%; also: 0% is about no effect
D1 ag: human D1 receptor agonism | AID 504660 | P21728 | activation, % at 2 µM | 360,000 compounds, 1% hits | HEK293 T-REx D1 cells, calcium flux, agonist mode; also: 0% is about no effect
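Agonism was scored from calcium flux recorded over 180 s (1 read/s) after pintool compound addition, following a 10-cycle baseline. Cells were inducible force-coupled HEK293 TREx D1, plated overnight at 30 C and loaded with no-wash calcium dye.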
TRHR enhancer: TRH receptor (human) allosteric enhancement; TRHR cells, fluo-8 calcium fluorescence, EC20 TRH enhancement; AID 493056; enhancement, % at 2 µM; 360,000 compounds, 0.66% hits; P34981; in the data active = enhancement above about 30%; also: 0% is about no effect
Target sequence (P34981 whole entry, looked up): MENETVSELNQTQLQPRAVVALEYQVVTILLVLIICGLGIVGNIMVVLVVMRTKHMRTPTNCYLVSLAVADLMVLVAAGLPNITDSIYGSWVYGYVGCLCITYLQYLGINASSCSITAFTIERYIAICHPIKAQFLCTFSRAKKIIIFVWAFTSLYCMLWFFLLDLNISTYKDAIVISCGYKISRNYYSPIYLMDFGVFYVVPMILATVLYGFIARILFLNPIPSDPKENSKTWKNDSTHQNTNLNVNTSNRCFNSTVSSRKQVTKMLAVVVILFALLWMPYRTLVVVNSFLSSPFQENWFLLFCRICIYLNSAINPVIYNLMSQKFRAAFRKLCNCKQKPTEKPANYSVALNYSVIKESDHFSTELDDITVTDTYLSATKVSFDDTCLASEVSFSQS
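Enhancer read-out: after compound pinning and an initial kinetic agonist-mode read, an EC20 of TRH (10 nM final) was injected and fluo-8 calcium signal (Ex 480/Em 530) followed at 1 s/cycle for 100 cycles in TRHR-expressing cells.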
TRHR agonist: TRH receptor (human) agonism. 360,000 compounds, 0.18% hits. activation, % at 2 µM. TRHR cells, calcium flux fluo-8, FDSS agonist mode; also: 0% is about no effect
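Read-out: compound-evoked intracellular calcium rise in TRHR cells, fluo-8 dye, kinetic FDSS fluorescence at 1 s/cycle following a 10-cycle baseline. Cells cultured overnight before dye loading (30 min–1.5 h, RT).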
Numbers without * were called inactive; . = no result given; ! = not confirmed by another sample. A selection: hits, their analogues and other compounds. The true share with any hit is near 4.7%. Rule as the data show it, unless noted: active = activation above about 30%; inactive = the rest.

SMILES	D1 antagonist	D1 potentiator	D1 ag	TRHR enhancer	TRHR agonist
N#C/C(=C\c1c(Cl)cccc1Cl)c1nc2ccccc2[nH]1	-12	-6	8	-5	1
COc1ccc(-n2ccn(CC(=O)NCc3ccc(C)cc3)c(=O)c2=O)cc1OC	6	-1	1	-3	0
Cc1c(C(=O)N/N=C/c2ccc(-c3ccccc3[N+](=O)[O-])o2)sc(N)c1C#N	-62*	-10	0	2	0
CCCC(=O)O[C@]1(C(=O)COC(C)=O)CC[C@H]2[C@@H]3C[C@H](F)C4=CC(=O)C=C[C@]4(C)[C@@]3(F)[C@@H](O)C[C@@]21C	12	4	2	3	1
COc1ccc(NC(=O)c2ccc(COc3ccccc3OC)o2)cc1OC	-5	-7	-1	13	-1
COc1cccc(C(=O)N2CCN(CCc3ccncc3)CC2)c1	4	-1	-1	-6	0
COCCCNC(=O)CCc1c(C)nc2cc(-c3ccc(Cl)cc3)nn2c1C	-54*	-5	7	10	-1
COc1ccc(Cc2nc(-c3ccc(-n4cccc4)cc3)no2)cc1OC	-39*	5	32*	1	0
COC(=O)c1ccc(OCC(O)CN2C(=O)c3ccccc3S2(=O)=O)cc1 (stereo not given)	-40*	-2	6	0	0
CCCOc1ccc(N2C(=O)CC(N3CCC(O)(c4cccc(C(F)(F)F)c4)CC3)C2=O)cc1 (stereo not given)	-32*	1	2	-1	0
O=C(C[n+]1ccc(C(=O)c2ccccc2)cc1)Nc1ccc(C(F)(F)F)cc1	-43*	-3	2	3	0
Cc1ccc(S(=O)(=O)N(C)C)cc1NC(=O)C(C)N(C)CCOc1ccc(Cl)cc1 (stereo not given)	-19	.	30*	19	-2
FC(F)c1nc2ccccc2[nH]1	18	-2	-1	3	0
Cc1nc(CN(C)C(=O)CC2C(=O)NCCN2Cc2ccc(-c3ccccc3)cc2)cs1 (stereo not given)	-14	-2	5	-12	0
O=C(NNC(=O)c1ccc(NC(=O)c2ccccc2)cc1)c1ccc(F)cc1	-67*	-3	4	-5	2
Cc1cc(C)nc(/N=C(\N)Nc2ccc(SC(F)F)cc2)n1	-49*	-7	43*	0	9
CN(C)CCCN1c2ccccc2Sc2ccccc21	-81*	-4	42*	12	2
Cc1ccc(NS(=O)(=O)c2cc3[nH]c(=O)c(=O)[nH]c3cc2C)cc1N(C)C	2	5	3	9	1
CC(=O)c1ccc(OCc2cc(C(=O)N(C)Cc3ccccn3)no2)cc1	-73*	8	3	0	0
Cc1ccc(Cn2c(CCNC(=O)c3cccc(C)c3)nc3ccccc32)cc1	-10	2	16	-13	-3
CCOc1cc(/C=N/NC(=O)c2nnn(-c3nonc3N)c2C)ccc1OCc1cccc(F)c1	-5	4	1	-6	0
Cc1c(NS(=O)(=O)N2CCCC2)c(=O)n(-c2ccccc2)n1C	-52*	-6	1	-2	0
CC(C)CC(=O)Nc1ccc(C(=O)OCc2cc(=O)n3nc(C(C)C)sc3n2)cc1	14	0	3	5	-2
CCS(=O)(=O)c1ccc(-c2csc(-c3ccc(Cl)cc3)n2)c(Cl)c1Cl	-33*	-5	2	17	1
Cc1nc(C/C(=N\N)c2ccc(O)cc2O)cs1	-32*	-3	3	-2	1
SMILES	D1 antagonist	D1 potentiator	D1 ag	TRHR enhancer	TRHR agonist
COc1ccc(C(=O)/C(C#N)=N/Nc2ccccc2[N+](=O)[O-])cc1	-17	-8	12	-6	0
Cc1ccc(S(=O)(=O)N(C)CCCC(=O)Nc2ccncc2)cc1	-35*	.	22	2	1
CC(C)C(NC(=O)c1ccc2c(c1)OCO2)C(=O)N/N=C/c1cccs1 (stereo not given)	-27	-8	0	-6	0
O=C(Nc1c(-c2ccccc2)nc2ccccn12)c1ccccc1F	-75*!	-4	2	-10	-1
COc1cc(C(=O)NNC(=S)NC(=O)c2ccc(Cl)cc2)cc(OC)c1OC	-5	-1	60*	12	10
Cc1cccc(N2CCN(C(=O)Cn3c(C)c4cnn(-c5ccccc5)c(=O)c4c3C)CC2)c1C	-6	-1	11	-3	-2
O=C(CCC(=O)N1CCOc2ccccc21)Nc1cc(F)ccc1F	6	-7	1	0	0
COc1ccccc1NC(=O)N1CCC(CN2CCc3ccccc3C2)CC1	0	-4	1	-1	0
CC(Oc1ccccc1)C(=O)N=Nc1c(O)[nH]c2ccc(Br)cc12 (stereo not given)	-36*	-5	0	-8	-1
O=c1c2[nH]c3cccc(Cl)c3c2ncn1CC1CCCO1 (stereo not given)	-30*	-9	2	-4	-1
CS(=O)(=O)N1CCN(C(=O)c2ccncc2)CC1	-9	4	2	-1	0
CC(C)(C)c1ccc(-c2noc(CCC(N)=O)n2)cc1	-40*	-10	20	2	-1
O=C(NCCc1ccc(Cl)cc1Cl)c1cncc(Br)c1	-38*	-12	4	8	-1
CCOc1ccc(S(=O)(=O)n2cnc(C)c2)cc1	-44*	-6	7	1	-2
Cc1c(NS(=O)(=O)c2ccc3c(c2)CCN3C(=O)C2CC2)c(=O)n(-c2ccccc2)n1C	-35*	-2	0	-2	-1
Cc1ccc(CN(C(=O)c2ccccc2F)c2ccccn2)o1	-1	0	2	0	1
C[C@@H]1CCC(=O)N(C[C@@H](C)CSc2ccc(Br)cc2)CC1	-51*	-1	-1	-2	0
COc1ccc(C)cc1Nc1n[n+](-c2ccccc2)c(-c2ccc(NC(C)=O)cc2)s1	-31*	-7	1	-2	0
COc1ccc(N(Cc2ccccc2)C(=O)CSc2nnc(Cn3nnc4ccccc43)o2)cc1	10	3	4	17	1
Cc1cc(Cl)ccc1N=c1ssnc1Cl	-17	0	30*	-3	6
Cc1ccc(C)c(N2CCN(C(=O)NCc3noc4ccc(C)cc34)CC2)c1	8	-5	0	6	0
O=C(c1ccc(O)cc1)c1ccc(C(=O)c2ccc(O)cc2)cc1	-80*	-10	22	7	0
Cc1oc(-c2ccccc2)nc1C(=O)OCC(=O)NC(C)c1ccccc1 (stereo not given)	-4	10	0	8	-1
Cc1ccc(CNC(=O)c2cccc3c2C(=O)c2ccc(N4CCOCC4)cc2S3(=O)=O)cc1	.	-3	49*	3	2
CN=C(Nc1cccnc1)c1ccccc1	-17	8	0	-4	0
O=C(COc1ccc(N2C(=O)c3ccccc3C2=O)cc1)c1ccccc1	-32*	-8	1	-4	0
Cc1cc(NC(=O)c2ccc(Br)o2)cc(-c2nc3ccccc3o2)c1O	1	-3	0	1	-3
